The structures appear in SMILES notation. Screen size: about 370,000 compounds; about 620 (0.17%) were called active. Many of the other results were omitted from the sample, so actives are more common in it than they were. A number with no mark means an inactive call.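 The calls were made as follows: active = inhibition above the mean inhibition of all tested compounds plus 3 SD, set per campaign (cut at about 52% in these data); inactive = the rest.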

Sequence of Nuclear receptor coactivator 2 (Homo sapiens) (Q15596 whole entry, looked up, the tested form may be a part): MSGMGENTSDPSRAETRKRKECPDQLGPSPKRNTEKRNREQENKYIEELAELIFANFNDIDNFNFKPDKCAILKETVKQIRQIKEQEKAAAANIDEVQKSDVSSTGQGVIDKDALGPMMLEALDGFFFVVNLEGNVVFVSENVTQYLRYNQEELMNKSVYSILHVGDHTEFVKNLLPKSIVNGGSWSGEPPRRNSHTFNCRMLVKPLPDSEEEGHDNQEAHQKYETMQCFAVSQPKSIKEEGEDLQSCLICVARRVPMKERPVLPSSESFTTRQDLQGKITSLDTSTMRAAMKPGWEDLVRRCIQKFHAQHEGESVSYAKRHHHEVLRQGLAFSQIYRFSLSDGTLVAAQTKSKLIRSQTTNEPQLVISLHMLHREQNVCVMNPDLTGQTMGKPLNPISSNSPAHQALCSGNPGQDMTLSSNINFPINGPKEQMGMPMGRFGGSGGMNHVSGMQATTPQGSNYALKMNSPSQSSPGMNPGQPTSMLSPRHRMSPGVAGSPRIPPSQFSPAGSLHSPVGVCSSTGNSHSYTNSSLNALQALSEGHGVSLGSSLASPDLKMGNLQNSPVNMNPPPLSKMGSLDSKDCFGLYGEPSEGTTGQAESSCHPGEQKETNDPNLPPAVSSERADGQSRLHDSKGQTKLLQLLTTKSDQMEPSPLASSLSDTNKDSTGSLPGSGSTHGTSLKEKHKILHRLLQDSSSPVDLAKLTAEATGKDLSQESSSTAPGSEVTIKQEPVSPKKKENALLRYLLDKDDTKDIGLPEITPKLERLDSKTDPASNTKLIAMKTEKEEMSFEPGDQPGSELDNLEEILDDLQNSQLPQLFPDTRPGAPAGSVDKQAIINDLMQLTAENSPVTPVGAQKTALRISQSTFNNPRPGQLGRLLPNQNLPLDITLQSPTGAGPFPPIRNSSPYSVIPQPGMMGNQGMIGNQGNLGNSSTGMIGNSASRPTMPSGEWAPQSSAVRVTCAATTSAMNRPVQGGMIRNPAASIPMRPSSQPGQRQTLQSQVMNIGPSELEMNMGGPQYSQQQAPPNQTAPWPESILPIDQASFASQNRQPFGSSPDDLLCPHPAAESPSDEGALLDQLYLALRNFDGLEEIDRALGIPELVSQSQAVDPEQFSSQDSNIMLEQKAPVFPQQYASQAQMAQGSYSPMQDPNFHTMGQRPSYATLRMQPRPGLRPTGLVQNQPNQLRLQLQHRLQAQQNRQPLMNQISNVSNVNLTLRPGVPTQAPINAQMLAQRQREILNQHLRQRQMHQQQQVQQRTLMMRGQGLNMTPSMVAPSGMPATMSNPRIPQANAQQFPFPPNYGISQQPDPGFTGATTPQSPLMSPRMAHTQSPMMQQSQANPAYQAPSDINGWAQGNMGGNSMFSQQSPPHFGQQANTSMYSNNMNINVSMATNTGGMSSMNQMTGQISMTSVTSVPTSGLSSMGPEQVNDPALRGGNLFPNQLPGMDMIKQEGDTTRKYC

The experiment addresses Nuclear receptor coactivator 2 (Homo sapiens) (UniProt Q15596). Nature of the experiment: decrease of SRC2 fusion reporter luminescence – cell-based, SRC2 inhibitor project, primary screen (AID 651957).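 Also: 0% = DMSO treated cells and 100% = cells given Gossypol at 36 µM.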 The note with it: HEK293 GAL4-SRC2 luciferase reporter, at 9 µM, stronger effect = higher value.
The inhibition is the relative decrease from the control value, in per cent. Consider `C[C@@H]1COc2cccc(N3CCCC3)c2S(=O)(=O)N1C`, for which the inhibition is -9.18%.

Turning to `CC(C)(C)OC(=O)NCc1cc(F)ccc1/C=C/S(=O)(=O)NCCc1ccccc1`, the inhibition was 4.87%.

For the compound `C=CCN1[C@@H](Cc2ccccc2)COc2cccc(N3CCSCC3)c2S1(=O)=O`, the inhibition is 10.1%.

As for `CC(CCN1CCC(C(O)(c2ccccc2)c2ccccc2)CC1)Oc1ccc(Cl)cc1` (stereo not drawn), the inhibition was -21.2%.

Consider `Cc1ccsc1C(=O)OCC(=O)c1cc(C)n(CC2CCCO2)c1C` (stereo not drawn), for which the inhibition was 73.2% (active).

As to `N#C/C(=C/c1ccc(Cl)cc1)NC(=O)c1ccccc1`, the inhibition was -29%.

With `CCOC(=O)C1C(=O)C=C(c2ccc(OC)cc2)CC1c1ccco1` (stereo not drawn), the inhibition was -4.74%.

`CCOc1ccc(S(=O)(=O)NCCCn2ccnc2)cc1NC(C)=O`: the inhibition was 12.2%.

In the case of `CC(C)CNc1cccc2c1S(=O)(=O)N(Cc1cn(Cc3ccccc3C(F)(F)F)nn1)Cc1ccccc1O2`, the inhibition is 2.85%.

In the case of `C[C@H]1CCC/C=C/C(=O)c2c(O)cc(O)cc2CC(=O)O1`, the inhibition was 64.6% (active).

Consider `O=C(Nc1ccccc1)N1CCN(Cc2nc3ccccc3c(=O)[nH]2)CC1`, for which the inhibition is -10.6%.

Turning to `O=C(COC(=O)c1cnccn1)Nc1ccc(Cl)cc1C(F)(F)F`, the inhibition is -47.6%.

On to `O=C(CN1C(=O)c2ccccc2S1(=O)=O)N1CCc2ccccc21`, for which the inhibition was 73.3% (active).

As to `CCC(C)(C(=O)NC1CCCCC1)N(C)C(=O)c1ccc2c(c1)OCO2` (stereo not drawn), the inhibition was -11.6%.

As to `COC(=O)c1ccc(CN2C(=O)[C@]3(OCCC=C[C@H]3C)c3c(Br)cccc32)cc1`, the inhibition was 4.53%.

With `Cc1cccc(Nc2nc3c(S(=O)(=O)c4ccccc4)nnn3c3ccccc23)c1C`, the inhibition was 6.13%.

Take `Cc1cccc(CS(=O)(=O)c2ncc(Cl)c(C(=O)Nc3ccc(F)cc3)n2)c1`: the inhibition is 62.1% (active).

As for `CC(=O)c1cc(-c2ccc3ccccc3c2)c(=O)n2c1CCC2`, the inhibition was -32.7%.

Turning to `Cc1nc(-c2ccccc2)cn2c1nc1ccccc12`, the inhibition is 7.57%.

Consider `O=C(NCc1ccccc1)[C@H]1CCCN1C(=O)[C@H]1CCCN1C(=O)N1CCOCC1`, for which the inhibition is 3.99%.

In the case of `COC(=O)c1cc(S(=O)(=O)N2CCN(c3ccccc3C)CC2)cn1C`, the inhibition is 20.3%.

Take `COc1ccc(N2c3ccccc3CN(Cc3ccccc3)[C@@H](C)[C@H]2Cc2ccc(-c3ccccc3)cc2)cc1`: the inhibition is -9.73%.

Turning to `Cc1[nH]n(C(N)=S)c(=O)c1N=Nc1ccc(Cl)cc1Cl`, the inhibition is -13.3%.

`NNC(=O)C1CC(O)CN1S(=O)(=O)c1ccc(Cl)cc1` (stereo not drawn): the inhibition is 23.4%.

In the case of `COc1ccc(/C=C/C(=O)NC(=S)N2CCCC(C(N)=O)C2)cc1` (stereo not drawn), the inhibition is -8.4%.

`O=C1N=C2SCCN2/C1=C\c1c(Cl)cccc1Cl`: the inhibition is 4.12%.

As for `CCNc1nc(NC(C)C)nc(OCCOC(=O)c2ccccc2)n1`, the inhibition is -5.88%.

For `COc1ccccc1CNC(=O)C1CCN(S(=O)(=O)c2ccc3c(c2)OCCO3)CC1`, the inhibition was -1.43%.

With `COc1ccc(OC)c(CNC(=O)c2cc(=O)[nH]c3ccc(S(=O)(=O)N4CCCC4)cc23)c1`, the inhibition was -15.1%.

As to `O=C(Nc1ccccc1Cl)/C(Cl)=C(\Cl)S(=O)c1ccccc1` (stereo not drawn), the inhibition was 85.5% (active).

On to `COC(=O)C1=C(C)N(Cc2cccc(C(F)(F)F)c2)C(=NCc2cccc(C(F)(F)F)c2)NC1c1ccccc1C(F)(F)F` (stereo not drawn), for which the inhibition is -30.7%.

In the case of `CN(c1ccc2nc3ccccc3c(=O)n2n1)C1CCCCC1`, the inhibition is 72.1% (active).

Take `Cc1cc(C(=O)COC(=O)CNC(=O)c2ccc(F)cc2)c(C)n1Cc1ccco1`: the inhibition is -4.87%.

Consider `CC(=O)NCc1ccc(S(=O)(=O)NC2CCN(Cc3ccccc3)CC2)cc1`, for which the inhibition was 6.61%.

With `C=CCN1C(=O)[C@H](CC(=O)NCCCN2CCCC2=O)[C@@]2(C(=O)OCC)CCCC=C12`, the inhibition was -13.7%.

On to `CCCCn1c(N)c(N(Cc2ccccc2OC)C(=O)COc2cc(C)ccc2Cl)c(=O)[nH]c1=O`, for which the inhibition is -2.7%.

Regarding `Cc1noc(C)c1NC(=O)Nc1ccc2c(c1)C(=O)N([C@H](C)CO)C[C@H](C)[C@H](CN(C)Cc1ccncc1)OCCCC[C@@H](C)O2`, the inhibition is 5.48%.

Take `N=c1n(CCc2ccccc2)c2ccccc2n1Cc1ccccc1F`: the inhibition was 2.8%.

Consider `COC(=O)C1=C(C)N(Cc2ccc(C(F)(F)F)cc2)C(=NCc2ccc(C(F)(F)F)cc2)NC1c1cccc(Cl)c1` (stereo not drawn), for which the inhibition was -4.35%.

With `Cn1c(Nc2ccccc2)cc(=O)n(C)c1=O`, the inhibition was -0.54%.

Consider `COc1ccc(/C=C2/SC(=O)N(CCCCCC(=O)Nc3ccccc3C(=O)O)C2=S)cc1`, for which the inhibition is 58.3% (active).

Turning to `COC[C@@H]1CCCN1c1ccc2c(c1)O[C@H](C)CCN(C1CC1)S2(=O)=O`, the inhibition is 14.3%.

Turning to `Cc1ccc(CS(=O)(=O)CCC(=O)NC2CC2)cc1`, the inhibition is -50%.

For the compound `O=C(Nc1ccc(N2CCCCC2)cc1)c1cc(S(=O)(=O)N2CCOCC2)ccc1F`, the inhibition was 10.1%.

Consider `COc1ccc(CN2C(=O)N3Cc4cc(OC)ccc4C3CS2(=O)=O)cc1` (stereo not drawn), for which the inhibition is 15.8%.

Regarding `CCC(c1ccc(NC(=O)OC(C)(C)C)cc1)c1cc(OC)cc(OC)c1` (stereo not drawn), the inhibition was 11.3%.

Consider `COc1ccc(NC(=O)CCCN2C(=O)C(c3ccccc3)Oc3cccnc32)cc1` (stereo not drawn), for which the inhibition is 2.65%.

Turning to `O=C1CC[C@@H](COc2ccc3[nH]cc(-c4ccccc4)c3c2-c2ccccc2)N1`, the inhibition is 4.07%.

Take `Cc1cc(OCCCC(=O)NCCN2C(=O)S/C(=C\c3cccnc3)C2=O)ccc1Cl`: the inhibition is -14.1%.

Regarding `CS(=O)(=O)N1CCN=C1SCc1ccc(F)cc1`, the inhibition was -10.1%.

For the compound `CC(C)(C)c1ccc(CSc2nnc(-c3cccs3)o2)cc1`, the inhibition is -21.4%.

As for `COCCC(=O)Nc1ccc2c(c1)CN(C(=O)CCOC)CC2`, the inhibition was 9.25%.

Turning to `CN(CCC(=O)Nc1cc(S(=O)(=O)N(C)C)ccc1Cl)CC(=O)Nc1ccc(F)cc1`, the inhibition was -17.9%.

The values above are taken from PubChem BioAssay AID651957 (The Scripps Research Institute Molecular Screening Center, 2012).
